PubChem BioAssay AID652208 (Broad Institute, 2013)
Results with a measured potency or affinity are listed apart. Activity calls are given as the source filed them.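 The calls were made as follows: active = Loss of cell signal with fitted half-effect dose at or below twice the top valid tested dose; inconclusive = Poor fit, or flat fit from -70 to -30 percent; inactive = Half-effect above limit, rising signal, or flat within 30 percent.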

Assay: viability loss in HEK293T cells – cell-based, cherry-picks, cytotoxicity control for HIV Vif inhibitor project, dose response (AID 652208);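 also: 0% = median neutral control wells and -100% = median staurosporine control wells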
Settings: CellTiter-Glo luminescence, 24 h; series mostly up to 26 µM; activity change, negative = cytotoxicity: at the top concentration

SMILES | activity change, negative = cytotoxicity
CCC(C)n1c(-c2cccs2)nc2nc3ccccc3nc21 (stereo not given) | -14.9% (inactive)
CC(C)C(c1nnnn1CC1CCCO1)N1CCN(C2CCCC2)CC1 (stereo not given) | -1.94% (inactive)
CCOc1ccc(Nc2nc3c(C)cccc3cc2C#N)cc1 | -0.828% (inactive)
CCOc1ccc(C(C)=O)cc1COC(=O)c1cc([N+](=O)[O-])ccc1N1CCOCC1 | -20.4% (inactive)
CCC1=Nc2cc(C(=O)NCc3ccco3)ccc2Sc2ccc(C)cc21 | -20.2% (inactive)
Cc1ccnc(SCC(=O)n2c3c(c4ccccc42)CC(C)CC3)n1 (stereo not given) | -4.04% (inactive)
Cc1ccc(C(=O)NC(CCc2ccccc2)C(=O)O)cc1 (stereo not given) | 5.87% (inactive)
COc1cc(/C=C/C(=O)O)ccc1S(=O)(=O)N1CCCc2ccccc21 | 3.17% (inactive)
CC(OC(=O)c1c[nH]c2ccccc12)C(=O)N1CCCC1 (stereo not given) | -0.409% (inactive)
CCCCOc1cccc2c(=O)n(CC(=O)Nc3ccc4c(c3)OCCO4)ccc12 | 6.23% (inactive)
CNC(=O)COc1ccccc1C(=O)Nc1ccc2c(c1)oc1ccccc12 | -10.8% (inactive)
CCN(CC)c1ccc2cc(C(N)=O)c(=O)oc2c1 | 3.22% (inactive)
Cc1nc(-c2ccc(O)c(O)c2)cs1 | -6.88% (inactive)
COc1cc(C(C)=O)ccc1OCC(=O)NCC1(N2CCCCC2)CCCCC1 | -8.55% (inactive)
CCOc1ccc(S(=O)(=O)NCc2ccccn2)cc1NC(=O)c1ccccc1 | -22.6% (inactive)
COc1ccc(S(=O)(=O)Nc2cc3c(C(C)=O)c(C)oc3c3ccccc23)cc1 | -15.9% (inactive)
COc1cc(OC)cc(C(=O)NC(C(=O)Nc2ccc3c(c2)OCO3)C(C)C)c1 (stereo not given) | 3.67% (inactive)
O=C(C1COc2ccccc2O1)N1CCN(Cc2ccc3c(c2)OCO3)CC1 (stereo not given) | -3.74% (inactive)
NS(=O)(=O)c1ccc(-c2ccc(/C=C3\SC(=O)NC3=O)o2)cc1 | 0.766% (inactive)
O=C(CCCSc1nc2ccccc2c(=O)[nH]1)c1ccccc1 | -0.796% (inactive)
